We go through twelve compounds from PubChem BioAssay (Tox21).

A number with no mark means an inactive call. Results filed as inconclusive are left out. The source made the active and inactive calls. Unless noted, calls follow the shape of the dose curve; as a rule, active = well fitted curve in the direction sought with a large enough effect in the repeat runs; inconclusive = weak or mixed curves; inactive = no such curve, though single readings can be large; an effect the other way counts as inactive or inconclusive. Non-standard residues stand in square brackets, D forms with d. Residues, ends and D or L forms follow the SMILES beside them. *: point of attachment. Sta = CC(C)C[C@H](N)[C@@H](O)CC(=O)O; Isovaleryl = CC(C)CC(=O)*

Assay [1] in a line: qHTS assay to identify small molecule agonists of the TGF-beta/Smad signaling pathway (AID 1346859; active = well fitted activation curve with a large enough effect in the signal ratio in the repeat runs, not every such curve was filed as active; the % refers to the signal ratio; also: series mostly up to about 77 µM). The gist of the method: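 Read-out: fluorescence at 460 and 530 nm (405 nm excitation) after a 2 hr room-temperature incubation with beta-lactamase FRET substrate. SBE-bla HEK 293T cells had been treated with test compounds for 5 hr at 37 C.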
Assay [2] has as its target Thyrotropin-releasing hormone receptor (Homo sapiens) (UniProt P34981). Nature of the assay: qHTS assay to identify small molecule antagonists of the thyrotropin-releasing hormone receptor (TRHR) signaling pathway (AID 1346877; active = well fitted inhibition curve with a large enough effect in the repeat runs, not every such curve was filed as active; also: series mostly up to about 51 µM). Put shortly: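 Antagonist mode: after a 5 min room-temperature compound exposure, cells were stimulated with 1 nM (final) TRH. Dye-loaded TRHR-HEK293 cells were used, and calcium-dependent fluorescence was followed for 3 min, with 15-point titrations run in triplicate.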

Assay [3] shares this target. Nature of the assay: qHTS assay to identify small molecule agonists of the thyrotropin-releasing hormone receptor (TRHR) signaling pathway (AID 1346891; calls by dose curve; also: potency is read from the fitted curve at half-maximal effect;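 as to activation: HEK293 cells expressing TRHR with calcium dye readout; series mostly up to about 58 µM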). The gist of the method:
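HEK293/TRHR cells, 1500 per well, 18 h 37 °C; Ca dye 2 h 37 °C; pin-tool compound addition (agonist mode); kinetic fluorescence 3 min, 1 s reads; 15 concentrations, triplicate.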

The nature of assay [4]: Human pregnane X receptor (PXR) small molecule agonists, qHTS cell viability counter screen (AID 1346977). Also: nearly all actives have a fitted effect of over 50% in size. Put shortly: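 Fluorescence read-out (CellTiter-Fluor) of viability in PXR-Luc HepG2 cells, multiplexed with the luciferase agonist read. Compounds in DMSO added after 5hr plating; 24hr total exposure at 37C, 5% CO2.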
The nature of assay [5]: Caspase-3/7 induction in HepG2 cells by small molecules, qHTS assay (AID 1346978). Also: nearly all actives have a fitted effect of over 15% in size. The gist of the method: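 Wild-type HepG2 cells (2,000/well) were settled 5 h at 37 C, 5% CO2, then exposed to compounds in DMSO for 17 h. Caspase-3/7 activity was read by luminescence 30 min after adding Caspase-Glo 3/7 reagent at room temperature.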
Assay [6] is described as follows: Caspase-3/7 induction in CHO-K1 cells by small molecules, qHTS assay (AID 1346980). Also: nearly all actives have a fitted effect of over 15% in size. Put shortly: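 Wild-type cells were seeded at 1,500 per well and settled 5 hr at 37 C, 5% CO2, then exposed to DMSO-dissolved compounds for 17 hr. Caspase-Glo 3/7 reagent was added, and luminescence was read after 30min at room temperature.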
The nature of assay [7]: Caspase-3/7 induction in HepG2 cells by small molecules, qHTS cell viability counter screen (AID 1346981). Also: series mostly up to about 92 µM; nearly all actives have a fitted effect of over 30% in size. Put shortly:
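CellTiter-Fluor fluorescence measured viability in the same wells used for Caspase-Glo 3/7. HepG2 (wild type) at 2,000 cells/well were pre-incubated 5 hr, dosed, and given reagent at 16 hr, with 1 hr further at 37C.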

Assay [8] addresses Cytochrome P450 2C19 (Homo sapiens) (UniProt P33261). Nature of the assay: Cytochrome P450 Family 2 Subfamily C Member 19 (CYP2C19) small molecule antagonists: luciferase reporter qHTS assay (AID 1671197). Also: nearly all actives have a fitted effect of over 65% in size. Also: potency is read from the fitted curve at half-maximal effect. The gist of the method: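 P450-Glo CYP2C19 system: enzyme-substrate mix with compound 10 min at room temperature, then NADPH regeneration solution, 1 h at 37C. Proluciferin-to-luciferin conversion detected by luminescence after 20 min with detection reagent; ketoconazole as positive control.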

Assay [9] deals with Cytochrome P450 2C9 (Homo sapiens) (UniProt P11712). Nature of the assay: Cytochrome P450 Family 2 Subfamily C Member 9 (CYP2C9) small molecule antagonists: luciferase reporter qHTS assay (AID 1671198). Also: nearly all actives have a fitted effect of over 50% in size. Also: potency is read from the fitted curve at half-maximal effect. Put shortly: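 CYP2C9 activity was measured with a P450-Glo proluciferin substrate. Enzyme–substrate mix was held with compound for 10 min at room temperature, then NADPH regeneration solution was added for 1 h at 37C. Luciferin product was read as luminescence.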
Chain of Cytochrome P450 2C9 (Homo sapiens) (P11712 whole entry, looked up): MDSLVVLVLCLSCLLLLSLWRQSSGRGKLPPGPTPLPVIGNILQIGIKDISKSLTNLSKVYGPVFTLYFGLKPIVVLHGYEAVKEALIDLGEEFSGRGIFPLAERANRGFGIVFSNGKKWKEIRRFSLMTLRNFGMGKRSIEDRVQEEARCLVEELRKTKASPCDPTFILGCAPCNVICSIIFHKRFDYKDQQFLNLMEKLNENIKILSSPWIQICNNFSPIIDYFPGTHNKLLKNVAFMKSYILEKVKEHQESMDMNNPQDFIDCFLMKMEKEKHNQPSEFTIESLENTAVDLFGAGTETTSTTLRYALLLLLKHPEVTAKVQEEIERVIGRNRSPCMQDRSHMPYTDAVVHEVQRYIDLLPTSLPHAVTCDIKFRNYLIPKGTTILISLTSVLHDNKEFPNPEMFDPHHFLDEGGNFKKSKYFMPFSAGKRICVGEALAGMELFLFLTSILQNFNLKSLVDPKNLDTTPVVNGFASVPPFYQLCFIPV

Assay [10] deals with Cytochrome P450 1A2 (Homo sapiens) (UniProt P05177). The assay can be described thus: Cytochrome P450 Family 1 Subfamily A Member 2 (CYP1A2) small molecule antagonists: luciferase reporter qHTS assay (AID 1671199). Also: nearly all actives have a fitted effect of over 50% in size. Also: potency is read from the fitted curve at half-maximal effect. Put shortly:
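Luminescence from luciferin formed by CYP1A2 from a proluciferin substrate, read 20 min after detection reagent. Compound was pre-incubated 10 min with enzyme-substrate, and reaction started with NADPH regeneration solution for 1 h at room temperature; furafylline control.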

A short description of assay [11]: Caspase-3/7 induction in CHO-K1 cells by small molecules, qHTS cell viability counter screen (AID 1346979). Also: nearly all actives have a fitted effect of over 35% in size. The gist of the method: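 CHO-K1 wt, 1,500 cells/well; 5hr pre-incubation 37C/5% CO2; compound pin transfer (DMSO); 16hr exposure; CellTiter-Fluor added, 1hr, fluorescence read.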
Assay [12] concerns the target Cytochrome P450 2D6 (Homo sapiens) (UniProt P10635). The assay can be described thus: Cytochrome P450 Family 2 Subfamily D Member 6 (CYP2D6) small molecule antagonists: luciferase reporter qHTS assay (AID 1671196). Also: series mostly up to about 120 µM; nearly all actives have a fitted effect of over 50% in size. The gist of the method: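 CYP2D6 activity was followed as luminescence from its luciferin product after a 1 h NADPH-driven reaction at room temperature. Enzyme-substrate mix and compound were pre-incubated for 10 min, and the signal was read 20 min after adding detection reagent.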

The target of assay [13] is Voltage-gated inwardly rectifying potassium channel KCNH2 (Homo sapiens) (UniProt Q12809). Nature of the assay: Human Ether-a-go-go-Related Gene (hERG) channel small molecule antagonists: fluorescence cell-based qHTS assay (AID 1671200). The gist of the method:
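Read-out: thallium influx as a surrogate for potassium, tracked as fluorescence (480 nm ex/540 nm em) every second for 2 min after Stimulus Buffer addition in dye-loaded hERG-U2OS cells.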

Assay [14] has as its target Cytochrome P450 3A4 (Homo sapiens) (UniProt P08684). Nature of the assay: Cytochrome P450 Family 3 Subfamily A Member 4 (CYP3A4) small molecule antagonists: luciferase reporter qHTS assay (AID 1671201). Put shortly:
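Luminescent readout (RLU) proportional to CYP3A4 activity, from luciferin generated off a proluciferin substrate. Enzyme–substrate mix plus compound 10 min at room temp, NADPH regeneration 1 h, detection reagent 20 min.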

The target of assay [15] is Nuclear receptor subfamily 1 group I member 2 (Homo sapiens) (UniProt O75469). The assay can be described thus: Human pregnane X receptor (PXR) small molecule agonists, qHTS assay (AID 1346982). Also: nearly all actives have a fitted effect of over 35% in size. Put shortly:
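Agonist mode: luminescence from ONE-Glo after 24 h compound exposure at 37C in HepG2 cells carrying hPXR-responsive CYP3A4 luciferase, plated in charcoal-stripped serum medium 5 h beforehand.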

Assay [16] addresses Nuclear receptor subfamily 1 group I member 2 (Rattus norvegicus) (UniProt Q9R1A7). The assay can be described thus: Rat pregnane X receptor (rPXR) activation by small molecules, qHTS assay (AID 1346983). Also: nearly all actives have a fitted effect of over 20% in size. The settings on record: rPXR luciferase reporter cells, One-Glo luminescence, 24 h; max activation: hits give high values. The gist of the method:
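Cell-based rPXR luciferase reporter assay, 2,000 cells per well, rested 5hr at 37 C before compound addition in DMSO, then 24 hr at 37 C. One-Glo reagent was added and luminescence read after 30 min at room temperature.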

In assay [17] the target is Nuclear receptor subfamily 1 group I member 2 (Homo sapiens) (UniProt O75469). Nature of the assay: CYP3A4 induction through human pregnane X receptor (PXR) by small molecules, qHTS assay (AID 1346984). Also: nearly all actives have a fitted effect of over 40% in size. The gist of the method: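 Read-out is luminescence after One-Glo addition, following a 3 hr, 37C incubation with Luciferin-IPA CYP3A4 substrate (3uM final). Before that, compounds were on DPX-2 cells (HepG2 co-transfected with PXR element plus CYP3A4-promoter luciferase) for 24 hr at 37C.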
Chain of Nuclear receptor subfamily 1 group I member 2 (Homo sapiens) (O75469 whole entry, looked up): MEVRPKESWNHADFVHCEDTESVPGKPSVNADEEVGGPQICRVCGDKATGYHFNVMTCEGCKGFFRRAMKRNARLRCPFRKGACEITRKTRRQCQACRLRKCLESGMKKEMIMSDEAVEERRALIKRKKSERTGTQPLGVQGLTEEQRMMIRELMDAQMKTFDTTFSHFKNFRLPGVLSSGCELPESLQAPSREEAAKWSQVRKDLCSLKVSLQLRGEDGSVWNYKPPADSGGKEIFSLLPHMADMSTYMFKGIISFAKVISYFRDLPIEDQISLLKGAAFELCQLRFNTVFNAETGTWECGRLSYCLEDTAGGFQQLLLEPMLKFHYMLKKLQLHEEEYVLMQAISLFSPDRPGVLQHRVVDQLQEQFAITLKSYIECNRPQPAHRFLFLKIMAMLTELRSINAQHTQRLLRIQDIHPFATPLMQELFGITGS

Assay [18] shares this target. Nature of the assay: Human pregnane X receptor (PXR) activation by small molecules, qHTS assay (AID 1346985). Also: nearly all actives have a fitted effect of over 40% in size. The gist of the method:
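DPX-2 cells (HepG2 co-transfected with a PXR response element and a CYP3A4-promoter luciferase construct) were seeded at 2,000 per well, rested 5 hr at 37C, then exposed to DMSO-dissolved compounds for 24 hr. Activation was read as luciferase luminescence.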
% is scaled to controls: 0 for no effect and ±100 for the full control effect.

Chain of Nuclear receptor subfamily 1 group I member 2 (Rattus norvegicus) (Q9R1A7 whole entry, looked up): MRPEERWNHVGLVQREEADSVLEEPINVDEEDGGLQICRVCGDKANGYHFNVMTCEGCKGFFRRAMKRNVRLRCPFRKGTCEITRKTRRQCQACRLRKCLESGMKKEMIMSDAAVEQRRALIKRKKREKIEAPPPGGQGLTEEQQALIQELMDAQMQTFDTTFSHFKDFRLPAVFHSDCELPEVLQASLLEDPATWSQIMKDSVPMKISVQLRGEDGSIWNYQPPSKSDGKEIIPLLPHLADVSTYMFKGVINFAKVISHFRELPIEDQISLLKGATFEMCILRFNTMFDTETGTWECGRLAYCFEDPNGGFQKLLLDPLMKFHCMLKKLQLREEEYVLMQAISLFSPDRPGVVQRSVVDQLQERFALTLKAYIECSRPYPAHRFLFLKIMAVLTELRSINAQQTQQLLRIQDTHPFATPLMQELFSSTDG
Chain of Cytochrome P450 3A4 (Homo sapiens) (P08684 whole entry, looked up): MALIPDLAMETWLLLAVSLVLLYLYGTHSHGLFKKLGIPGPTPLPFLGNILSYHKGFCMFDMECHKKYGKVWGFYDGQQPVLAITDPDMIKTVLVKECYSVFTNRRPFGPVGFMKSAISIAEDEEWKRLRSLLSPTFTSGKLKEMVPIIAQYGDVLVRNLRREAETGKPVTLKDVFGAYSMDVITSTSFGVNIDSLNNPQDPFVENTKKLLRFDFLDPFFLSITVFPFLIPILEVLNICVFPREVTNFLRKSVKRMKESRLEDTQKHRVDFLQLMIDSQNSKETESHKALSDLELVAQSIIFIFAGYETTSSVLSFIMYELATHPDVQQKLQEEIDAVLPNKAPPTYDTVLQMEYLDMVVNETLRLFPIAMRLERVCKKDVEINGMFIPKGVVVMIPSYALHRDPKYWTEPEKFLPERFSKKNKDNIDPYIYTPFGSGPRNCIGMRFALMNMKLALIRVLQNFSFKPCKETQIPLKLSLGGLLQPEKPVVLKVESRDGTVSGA
Chain of Voltage-gated inwardly rectifying potassium channel KCNH2 (Homo sapiens) (Q12809 whole entry, looked up): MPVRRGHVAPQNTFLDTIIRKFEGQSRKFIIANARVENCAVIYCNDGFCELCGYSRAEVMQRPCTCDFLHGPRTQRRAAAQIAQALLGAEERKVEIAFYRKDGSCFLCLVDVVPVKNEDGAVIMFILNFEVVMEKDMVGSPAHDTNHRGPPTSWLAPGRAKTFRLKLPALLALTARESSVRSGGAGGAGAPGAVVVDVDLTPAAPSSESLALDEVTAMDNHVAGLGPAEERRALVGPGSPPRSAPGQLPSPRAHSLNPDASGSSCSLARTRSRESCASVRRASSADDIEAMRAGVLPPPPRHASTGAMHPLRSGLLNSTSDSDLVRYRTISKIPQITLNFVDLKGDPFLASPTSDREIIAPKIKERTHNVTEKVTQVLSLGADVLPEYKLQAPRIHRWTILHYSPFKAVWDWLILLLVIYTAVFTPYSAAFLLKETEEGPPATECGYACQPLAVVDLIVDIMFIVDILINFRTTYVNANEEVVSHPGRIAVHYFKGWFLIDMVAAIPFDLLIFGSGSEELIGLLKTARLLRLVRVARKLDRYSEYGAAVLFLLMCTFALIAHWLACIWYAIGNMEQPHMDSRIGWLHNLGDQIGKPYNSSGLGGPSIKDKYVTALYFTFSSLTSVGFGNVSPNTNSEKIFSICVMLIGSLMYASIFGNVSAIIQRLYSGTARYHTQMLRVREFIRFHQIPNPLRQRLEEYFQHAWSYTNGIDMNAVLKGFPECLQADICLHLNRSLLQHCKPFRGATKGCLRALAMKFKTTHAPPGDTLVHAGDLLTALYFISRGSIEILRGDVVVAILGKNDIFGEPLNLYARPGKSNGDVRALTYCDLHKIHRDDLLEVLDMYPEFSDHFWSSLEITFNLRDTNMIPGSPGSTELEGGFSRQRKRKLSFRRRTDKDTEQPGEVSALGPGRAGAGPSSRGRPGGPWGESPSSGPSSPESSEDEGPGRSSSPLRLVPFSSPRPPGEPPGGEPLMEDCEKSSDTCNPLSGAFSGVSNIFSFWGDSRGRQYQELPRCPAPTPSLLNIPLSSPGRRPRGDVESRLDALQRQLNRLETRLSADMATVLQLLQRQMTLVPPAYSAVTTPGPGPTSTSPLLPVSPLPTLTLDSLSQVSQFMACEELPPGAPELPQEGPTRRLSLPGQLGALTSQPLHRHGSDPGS
Chain of Cytochrome P450 1A2 (Homo sapiens) (P05177 whole entry, looked up): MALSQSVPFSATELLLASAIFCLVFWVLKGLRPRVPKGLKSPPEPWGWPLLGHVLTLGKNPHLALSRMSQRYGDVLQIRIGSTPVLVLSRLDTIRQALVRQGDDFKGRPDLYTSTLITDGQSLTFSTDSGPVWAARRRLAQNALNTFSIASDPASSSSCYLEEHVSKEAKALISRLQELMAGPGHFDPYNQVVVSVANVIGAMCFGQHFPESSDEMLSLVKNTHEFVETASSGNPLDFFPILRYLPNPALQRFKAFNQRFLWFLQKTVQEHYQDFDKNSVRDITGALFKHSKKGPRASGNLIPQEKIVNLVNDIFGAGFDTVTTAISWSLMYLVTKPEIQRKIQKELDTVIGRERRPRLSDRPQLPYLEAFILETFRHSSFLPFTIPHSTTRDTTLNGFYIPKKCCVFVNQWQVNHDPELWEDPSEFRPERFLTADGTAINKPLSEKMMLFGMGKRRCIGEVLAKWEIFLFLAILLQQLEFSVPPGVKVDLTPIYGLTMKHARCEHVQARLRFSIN
Chain of Cytochrome P450 2D6 (Homo sapiens) (P10635 whole entry, looked up): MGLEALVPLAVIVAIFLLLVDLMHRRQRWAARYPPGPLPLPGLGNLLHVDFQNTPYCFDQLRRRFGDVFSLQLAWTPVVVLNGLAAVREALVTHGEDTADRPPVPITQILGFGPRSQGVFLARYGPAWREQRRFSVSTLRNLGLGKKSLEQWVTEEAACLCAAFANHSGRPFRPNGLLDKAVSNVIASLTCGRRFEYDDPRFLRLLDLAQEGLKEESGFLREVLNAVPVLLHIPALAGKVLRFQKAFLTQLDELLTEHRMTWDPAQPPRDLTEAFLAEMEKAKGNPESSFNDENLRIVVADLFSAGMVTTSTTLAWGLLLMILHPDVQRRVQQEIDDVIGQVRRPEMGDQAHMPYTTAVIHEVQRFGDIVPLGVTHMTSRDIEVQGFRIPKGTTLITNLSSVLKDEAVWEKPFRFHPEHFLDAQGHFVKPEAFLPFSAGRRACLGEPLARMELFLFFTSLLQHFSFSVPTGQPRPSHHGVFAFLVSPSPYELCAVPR
Chain of Cytochrome P450 2C19 (Homo sapiens) (P33261 whole entry, looked up): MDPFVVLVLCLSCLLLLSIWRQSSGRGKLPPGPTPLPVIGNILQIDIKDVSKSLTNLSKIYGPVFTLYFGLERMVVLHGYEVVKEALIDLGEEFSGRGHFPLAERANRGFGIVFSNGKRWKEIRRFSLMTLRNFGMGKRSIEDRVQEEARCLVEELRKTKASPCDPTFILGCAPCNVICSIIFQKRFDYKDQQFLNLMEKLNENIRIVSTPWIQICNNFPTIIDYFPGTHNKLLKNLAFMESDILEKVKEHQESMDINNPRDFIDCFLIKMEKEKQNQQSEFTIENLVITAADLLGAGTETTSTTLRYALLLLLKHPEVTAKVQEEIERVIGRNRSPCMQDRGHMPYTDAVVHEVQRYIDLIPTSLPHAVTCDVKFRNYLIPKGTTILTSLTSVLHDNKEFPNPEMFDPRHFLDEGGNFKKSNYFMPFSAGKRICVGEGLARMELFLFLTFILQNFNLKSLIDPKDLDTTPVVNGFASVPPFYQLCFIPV
Chain of Thyrotropin-releasing hormone receptor (Homo sapiens) (P34981 whole entry, looked up): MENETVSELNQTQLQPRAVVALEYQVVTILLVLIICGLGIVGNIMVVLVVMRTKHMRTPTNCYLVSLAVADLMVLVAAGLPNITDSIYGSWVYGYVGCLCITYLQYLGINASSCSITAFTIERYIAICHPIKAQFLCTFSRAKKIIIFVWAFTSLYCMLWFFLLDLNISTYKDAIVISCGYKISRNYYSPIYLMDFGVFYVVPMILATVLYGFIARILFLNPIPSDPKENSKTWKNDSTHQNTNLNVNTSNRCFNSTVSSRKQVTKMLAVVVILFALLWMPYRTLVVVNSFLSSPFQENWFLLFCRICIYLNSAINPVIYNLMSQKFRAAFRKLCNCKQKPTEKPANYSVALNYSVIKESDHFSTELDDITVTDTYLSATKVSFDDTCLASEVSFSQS

As to `Cc1ccc(O)c(C(=O)c2ccccc2)c1`, the compound was classed as inactive in assay [1], in assay [2], in assay [4], in assay [5], in assay [6] and in assay [7]. The Potency result in [3] was “inactive”. The Potency is 1.01 µM (active) in assay [8], 5.69 µM (active) in assay [9] and 1.43 µM (active) in assay [10].
In the case of `N#CC1(N)CCCCC1`, the outcome in assay [1], in [2], in assay [4], in assay [5] and in assay [7] was inactive. For the same compound, the Potency entry in assay [3], in assay [11], in assay [12], in [8], in assay [9] and in [10] was “inactive” each time. Besides, the Potency entry in [13] and in assay [14] was “inactive” in each case.
On to `COc1cnc(NS(=O)(=O)c2ccc(N)cc2)nc1`, for which the compound was called inactive in assay [1], in assay [2], in assay [4], in assay [5], in [6] and in assay [7]. Besides, the compound was classed as inactive in [17] and in assay [18]. Moreover, the Potency result in assay [3], in assay [15], in [9], in assay [10], in assay [13] and in assay [14] was “inactive” throughout. In assay [16], the max activation is -1.37%.
Take `O=C(CCBr)N1CCN(C(=O)CCBr)CC1`: the outcome in [1], in [2], in [4], in assay [5], in [17] and in [18] was inactive. The Potency entry in assay [3], in assay [11], in assay [15], in assay [8], in assay [9] and in assay [14] was “inactive” each time. Also, the max activation in assay [16] is -2.92%.
With `CC1(C)S[C@@H]2[C@H](NC(=O)Cc3ccccc3)C(=O)N2[C@H]1C(=O)O` (tested in a mixture with another compound), the compound was classed as inactive in assay [1], in assay [2], in assay [4], in assay [5] and in [6]. The Potency result in [3], in [11] and in [13] was “inactive” throughout.
For `CCCCCCCCCCCC(C)=O`, the result in [1], in assay [2], in assay [4], in assay [5], in assay [6] and in assay [7] was inactive. Also, the Potency result in assay [3], in assay [15], in assay [12], in [8], in [9] and in assay [10] was “inactive” in each case.
In the case of `COC(=O)c1ccccc1Cl`, the outcome in assay [1], in [2], in [4] and in assay [7] was inactive. In addition, the Potency result in assay [3], in assay [11], in [15], in assay [12], in [8] and in assay [9] was “inactive” each time. The Potency result in assay [10], in [13] and in assay [14] was “inactive” throughout.
In the case of `CC(C)CC(=O)N[C@H](C(=O)N[C@H](C(=O)N[C@@H](CC(C)C)[C@@H](O)CC(=O)N[C@@H](C)C(=O)N[C@@H](CC(C)C)[C@@H](O)CC(=O)O)C(C)C)C(C)C` (Isovaleryl-VV[Sta]A[Sta]-OH), the result in [1], in assay [2], in [4], in assay [6], in assay [7] and in [17] was inactive. In addition, in assay [18], the outcome was inactive. The Potency entry in assay [3], in assay [8], in [9], in [13] and in assay [14] was “inactive” in each case. Moreover, the max activation in assay [16] was -4.42%.
Take `C=CC(=O)OCC[N+](C)(C)C`: the call in assay [1], in [2], in [4], in assay [6] and in assay [7] was inactive. The Potency in assay [3] was 1.56 µM (active). In addition, the Potency result in [11], in assay [15], in assay [12], in assay [8], in assay [9] and in assay [10] was “inactive” throughout. Besides, the Potency entry in assay [13] and in assay [14] was “inactive” each time.
As for `C=CC(=O)CC`, the compound was called inactive in assay [1], in assay [4], in assay [5], in assay [6] and in assay [7]. Also, the Potency entry in assay [11], in assay [15], in [8], in assay [9], in assay [10] and in assay [14] was “inactive” each time.
Regarding `CC(=O)c1ccc(O)c(C(N)=O)c1`, the call in assay [1], in assay [2], in assay [4] and in assay [6] was inactive. Moreover, the Potency result in assay [3], in assay [11], in assay [15], in [12], in [8] and in assay [9] was “inactive” in each case. Besides, the Potency entry in assay [10], in assay [13] and in assay [14] was “inactive” each time.
For `CN(C)CCC[C@@]1(c2ccc(F)cc2)OCc2cc(C#N)ccc21`, the result in assay [1], in assay [2], in [6], in assay [7], in assay [17] and in assay [18] was inactive. Moreover, the Potency result in assay [3], in assay [11], in [15], in assay [8], in assay [9] and in [10] was “inactive” throughout. The Potency result in assay [14] is “inactive”. The max activation in assay [16] is -1.39%.
